Compounds without any hit were thinned out: in the full panel of roughly 83,000, 20% have a hit.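 In brief: 96-well plates, 48 h treatment, single concentration, percent growth endpoint.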 The source made the active and inactive calls. The calls were made as follows: active = growth percent below 10; inactive = the rest.
Tested on: MDA-MB-468 breast
Assay: NCI-60 one-dose screen, 48 h (100 = growth as untreated, 0 = no growth, -100 = all killed)
Settings: 10 µM unless noted

| SMILES | growth |
| --- | --- |
| COc1cc2c(cc1O)CC[C@@H]1[C@@H]2CC[C@]2(C)[C@@H](OCCN(C)C)CC[C@@H]12 | 19.3% (inactive) |
| CCCCCCCCCCCC1N=C(N)N=C(N)N1c1cccc(Br)c1 (stereo unspecified) | -92.7% (active) |
| N#C/C(=C\c1ccc(C#N)cc1)C(=O)c1ccccc1 | 95.7% (inactive) |
| O=C(c1ccc(O)cc1)C1[C@H](c2ccc(Cl)cc2)[C@@H](c2ccccc2)NC12C(=O)Nc1ccc(Cl)cc12 (stereo partly specified) | 39.4% (inactive) |
| C=C(C)[C@@H]1CC[C@]2(c3ncc(C)o3)CC[C@]3(C)[C@H](CC[C@@H]4[C@@](C)(CCC#N)[C@H](C(=C)C)CC[C@]43C)[C@@H]12 | -63% [100 µM] (active) |
| CCN(Cc1cccc(S(=O)(=O)[O-])c1)c1ccc(C(=C2C=CC(=[N+](CC)Cc3cccc(S(=O)(=O)O)c3)C=C2)c2ccccc2S(=O)(=O)O)cc1 | 92.9% (inactive) |
| C=C1C(=O)O[C@H]2[C@H]1CC/C(C(=O)Nc1ccc(OC)c(C(N)=O)c1O)=C\CC[C@@]1(C)O[C@@H]21 | 20.4% (inactive) |
| Cc1cc2c(C(C)C)c(O)c(O)c(C=NCc3ccoc3)c2c(O)c1-c1c(C)cc2c(C(C)C)c(O)c(O)c(C=NCc3ccco3)c2c1O | 61% (inactive) |
| O=Cc1c(OCc2cnnn2CC(=O)Nc2ccc(Cl)cc2)ccc2ccccc12 | 104% (inactive) |
| COc1cc(Cn2cc3c(c2)-c2onc(CN4CCCC4)c2CC3)cc(OC)c1OC | 82.7% (inactive) |
| O=C(CCN1CCCC1)c1ccc([N+](=O)[O-])cc1 | 85.3% (inactive) |

From PubChem BioAssay (NCI)
